Assay [1] concerns the target Retinoic acid receptor RXR-alpha (Homo sapiens) (UniProt P19793). Kind of assay: ATG_RXRa_TRANS: Attagene TRANS-FACTORIAL HepG2 Assay for human Retinoid X Receptor alpha (RXRa) (AID 2283012). Put shortly: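 Cells (HepG2) carried transiently transfected GAL4-responsive reporter units. Following a 24 h chemical incubation, reporter mRNA induction was read via RT-PCR fragment analysis; DMSO served as negative control and baseline.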

Assay [2] has as its target human Retinoid X Receptor beta (RXRb), RXRB (gene 6257) (UniProt P28702). Nature of the assay: ATG_RXRb_TRANS: Attagene TRANS-FACTORIAL HepG2 Assay for human Retinoid X Receptor beta (RXRb) (AID 2283013). The essentials:
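Multiplexed TRANS reporter assay in HepG2; 24 h dosing; reporter mRNA by RT-PCR/CE fluorescence; gain-of-signal relative to DMSO.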

The target in assay [3] is human Thyroid Receptor alpha (THRa1), THRA (gene 7067) (UniProt P10827). Nature of the assay: ATG_THRa1_TRANS: Attagene TRANS-FACTORIAL HepG2 Assay for human Thyroid Receptor alpha (THRa1) (AID 2283014). The essentials:
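HepG2 cells transiently transfected with chimeric NR-Gal4 and GAL4-UAS reporter units, dosed 24 h. Reporter mRNA quantified by RT-PCR, fluorescent labeling, HpaI digestion and capillary electrophoresis; gain-of-signal fit versus DMSO.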

In assay [4] the target is human RAR-related Orphan Receptor gamma (RORg), RORC (gene 6097) (UniProt P51449). Kind of assay: ATG_RORg_TRANS: Attagene TRANS-FACTORIAL HepG2 Assay for human RAR-related Orphan Receptor gamma (RORg) (AID 2283011). The essentials: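 HepG2 cells transiently transfected with GAL4-UAS reporter units and chimeric RORg-Gal4 construct; after 24 h chemical exposure, reporter mRNA measured by RT-PCR with fluorescent capillary electrophoresis, gain of signal fitted against DMSO.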

Assay [5] addresses human Vitamin D Receptor (VDR), VDR (gene 7421) (UniProt P11473). Nature of the assay: ATG_VDR_TRANS: Attagene TRANS-FACTORIAL HepG2 Assay for human Vitamin D Receptor (VDR) (AID 2283022). Put shortly:
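HepG2 cells were transiently transfected with GAL4-UAS reporter units and a chimeric VDR-Gal4 construct, then dosed for 24 hours. Reporter mRNA was quantified by RT-PCR, fluorescent labeling, HpaI digestion and capillary electrophoresis; gain of signal analysed vs DMSO.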

Read-out in assay [6]: E-selectin (Homo sapiens) (UniProt P16581)
Nature of the assay: BSK_3C_Eselectin: BioMAP Diversity Plus: 3C Assay for Eselectin Biomarker Activity (AID 2283015; active = hit-call score of the fitted dose curve at least 0.9, where 1 is the maximum; inactive = score below 0.9;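 also: cell surface E-selectin protein quantified by ELISA 24 h after dosing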). The note with it: primary human endothelial cells (HUVEC); actives raise or lower the signal. Put shortly:
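Primary human umbilical vein endothelial cells (3C system), read 24 h after compound addition; E-selectin measured by ELISA. Bidirectional curve fitting against DMSO baseline; cytotoxicity by parallel SRB total-protein staining.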

Read-out in assay [7]: Interleukin-1 alpha (IL1a), IL1A (gene 3552)
Nature of the assay: BSK_BE3C_IL1a: BioMAP Diversity Plus: BE3C Assay for Interleukin-1 alpha (IL1a) Biomarker Activity (AID 2283016; active = hit-call score of the fitted dose curve at least 0.9, where 1 is the maximum; inactive = score below 0.9). The note with it: primary human bronchial epithelial cells; actives raise or lower the signal. Put shortly:
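Cultures of primary human bronchial epithelial cells receive test chemical. After 24 h, IL-1a is quantified by ELISA, while parallel wells are fixed in TCA and SRB-stained for total protein. Changes in either direction are fitted relative to DMSO.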

Read-out in assay [8]: Monocyte Chemoattractant Protein-1 (MCP1), CCL2 (gene 6347)
Kind of assay: BSK_3C_MCP1: BioMAP Diversity Plus: 3C Assay for Monocyte Chemoattractant Protein-1 (MCP1) Biomarker Activity (AID 2283017; active = hit-call score of the fitted dose curve at least 0.9, where 1 is the maximum; inactive = score below 0.9). The note with it: primary human endothelial cells (HUVEC); actives raise or lower the signal. Put shortly:
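Human umbilical vein endothelial cells (3C system) exposed to chemicals for 24 h; MCP-1 quantified by ELISA against the DMSO baseline with bidirectional fitting, and parallel SRB staining used to assess cytotoxicity.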

Read-out in assay [9]: Monocyte Chemoattractant Protein-1 (MCP1), CCL2 (gene 6347)
Kind of assay: BSK_4H_MCP1: BioMAP Diversity Plus: 4H Assay for Monocyte Chemoattractant Protein-1 (MCP1) Biomarker Activity (AID 2283018; active = hit-call score of the fitted dose curve at least 0.9, where 1 is the maximum; inactive = score below 0.9). The conditions noted are these: primary human endothelial cells (HUVEC); actives raise or lower the signal. The essentials:
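Readout: MCP-1 ELISA on compound-treated HUVEC, sampled 24 h post-dosing. Baseline and negative control DMSO; bidirectional fit. Overt toxicity checked alongside by sulforhodamine B protein staining at time of biomarker measurement.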

Read-out in assay [10]: Human Leukocyte Antigen - DR isotype (HLADR), HLA-DRA (gene 3122)
Kind of assay: BSK_3C_HLADR: BioMAP Diversity Plus: 3C Assay for Human Leukocyte Antigen - DR isotype (HLADR) Biomarker Activity (AID 2283019; active = hit-call score of the fitted dose curve at least 0.9, where 1 is the maximum; inactive = score below 0.9;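 also: ELISA of cell-surface HLA-DR on HUVEC 24 h after dosing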). The conditions noted are these: primary human endothelial cells (HUVEC); actives raise or lower the signal. The essentials:
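HUVEC monoculture, HLA-DR measured by ELISA 24 h after chemical dosing. Fitted bidirectionally against DMSO baseline; parallel SRB staining assessed cytotoxicity, with 3C proliferation read by SRB at 48 h.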

Read-out in assay [11]: Interleukin-8 (IL8), CXCL8 (gene 3576)
Kind of assay: BSK_3C_IL8: BioMAP Diversity Plus: 3C Assay for Interleukin-8 (IL8) Biomarker Activity (AID 2283020; active = hit-call score of the fitted dose curve at least 0.9, where 1 is the maximum; inactive = score below 0.9). The note with it: primary human endothelial cells (HUVEC); actives raise or lower the signal. Put shortly:
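Human vascular endothelial cells (umbilical vein) in the 3C system; IL-8 level detected by ELISA at 24 h post-dose, with DMSO as baseline.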

Read-out in assay [12]: Monokine induced gamma interferon (MIG), CXCL9 (gene 4283)
Nature of the assay: BSK_3C_MIG: BioMAP Diversity Plus: 3C Assay for Monokine induced gamma interferon (MIG) Biomarker Activity (AID 2283021; active = hit-call score of the fitted dose curve at least 0.9, where 1 is the maximum; inactive = score below 0.9). The note with it: primary human endothelial cells (HUVEC); actives raise or lower the signal. Put shortly:
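After 24 h of treatment, human umbilical vein endothelial cultures (3C system) had their MIG biomarker level determined by ELISA, with DMSO serving as negative control.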

Assay [13] is described as follows: BSK_3C_SRB: Viability Assessment in the BioMAP Diversity Plus: 3C Assay (AID 2283023; active = hit-call score of the fitted dose curve at least 0.9, where 1 is the maximum; inactive = score below 0.9;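 also: fitted both ways against DMSO so a hit may be signal rise or drop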). The conditions noted are these: primary human endothelial cells (HUVEC). The essentials:
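Human umbilical vein endothelial cells in the 3C system, treated 24 h. Total protein measured by 0.1% sulforhodamine B staining after 10% TCA fixation, read at 560 nm; bidirectional fit versus DMSO.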

Read-out in assay [14]: Matrix Metallopeptidase 1 (MMP1), MMP1 (gene 4312)
Kind of assay: BSK_BE3C_MMP1: BioMAP Diversity Plus: BE3C Assay for Matrix Metallopeptidase 1 (MMP1) Biomarker Activity (AID 2283024; active = hit-call score of the fitted dose curve at least 0.9, where 1 is the maximum; inactive = score below 0.9). The conditions noted are these: primary human bronchial epithelial cells; actives raise or lower the signal. Put shortly: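 Dose cells, wait 24 h, run MMP1 ELISA; cells are human bronchial epithelial primaries. Both increases and decreases relative to DMSO counted.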

A short description of assay [15]: BSK_3C_Vis: BioMAP Diversity Plus: 3C Assay for Morphology Visualization (AID 2283025; active = hit-call score of the fitted dose curve at least 0.9, where 1 is the maximum; inactive = score below 0.9;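 also: fitted both ways so gain or loss versus DMSO counts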). The note with it: primary human endothelial cells (HUVEC). The essentials:
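Endothelial cells from human umbilical vein were treated with test chemicals for 24 h and inspected by light microscopy for changes in cell conformation.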

Read-out in assay [16]: Pselectin, SELP (gene 6403)
Kind of assay: BSK_4H_Pselectin: BioMAP Diversity Plus: 4H Assay for Pselectin Biomarker Activity (AID 2283026; active = hit-call score of the fitted dose curve at least 0.9, where 1 is the maximum; inactive = score below 0.9). The conditions noted are these: primary human endothelial cells (HUVEC); actives raise or lower the signal. The essentials: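 Human vascular endothelium from umbilical vein; P-selectin measured by ELISA at 24 h post-dose, with cytotoxicity checked by sulforhodamine B total-protein staining in parallel cultures (0.1% SRB after 10% TCA fixation, read at 560 nm).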

Assay [17] can be described thus: BSK_BE3C_SRB: Viability Assessment in the BioMAP Diversity Plus: BE3C Assay (AID 2283028; active = hit-call score of the fitted dose curve at least 0.9, where 1 is the maximum; inactive = score below 0.9). The note with it: primary human bronchial epithelial cells. The essentials: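 Human bronchial epithelial primary cells in confluent culture, 24 h after chemical dosing; total protein by 0.1% SRB staining after 10% TCA fixation, read at 560 nm. Bidirectional fitting versus DMSO baseline.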

Read-out in assay [18]: Thrombomodulin, THBD (gene 7056)
Nature of the assay: BSK_3C_Thrombomodulin: BioMAP Diversity Plus: 3C Assay for Thrombomodulin Biomarker Activity (AID 2283029; active = hit-call score of the fitted dose curve at least 0.9, where 1 is the maximum; inactive = score below 0.9). The conditions noted are these: primary human endothelial cells (HUVEC); actives raise or lower the signal. The essentials:
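Thrombomodulin ELISA, human primary HUVEC, 24 h post-dose; data fitted in both directions relative to DMSO.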

Read-out in assay [19]: Urokinase-type plasminogen activator receptor (uPAR), PLAUR (gene 5329)
Kind of assay: BSK_4H_uPAR: BioMAP Diversity Plus: 4H Assay for Urokinase-type plasminogen activator receptor (uPAR) Biomarker Activity (AID 2283030; active = hit-call score of the fitted dose curve at least 0.9, where 1 is the maximum; inactive = score below 0.9). The conditions noted are these: primary human endothelial cells (HUVEC); actives raise or lower the signal. Put shortly:
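Human umbilical vein endothelial cells in the 4H system, 24 h after chemical dosing. Cell-surface uPAR measured by ELISA, fitted in both directions versus DMSO; cytotoxicity checked by SRB total protein in parallel cultures.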

Results on 13 compounds are retold here after PubChem BioAssay (EPA / NIEHS).

Records with an inconclusive call do not appear. Activity calls are given as the source filed them. The calls were made as follows, unless noted: active = hit-call score of the fitted dose curve at least 0.9, where 1 is the maximum; inconclusive = response in the unintended direction; inactive = score below 0.9.

human Thyroid Receptor alpha (THRa1), THRA (gene 7067), sequence (P10827 whole entry, looked up, the tested form may be a part): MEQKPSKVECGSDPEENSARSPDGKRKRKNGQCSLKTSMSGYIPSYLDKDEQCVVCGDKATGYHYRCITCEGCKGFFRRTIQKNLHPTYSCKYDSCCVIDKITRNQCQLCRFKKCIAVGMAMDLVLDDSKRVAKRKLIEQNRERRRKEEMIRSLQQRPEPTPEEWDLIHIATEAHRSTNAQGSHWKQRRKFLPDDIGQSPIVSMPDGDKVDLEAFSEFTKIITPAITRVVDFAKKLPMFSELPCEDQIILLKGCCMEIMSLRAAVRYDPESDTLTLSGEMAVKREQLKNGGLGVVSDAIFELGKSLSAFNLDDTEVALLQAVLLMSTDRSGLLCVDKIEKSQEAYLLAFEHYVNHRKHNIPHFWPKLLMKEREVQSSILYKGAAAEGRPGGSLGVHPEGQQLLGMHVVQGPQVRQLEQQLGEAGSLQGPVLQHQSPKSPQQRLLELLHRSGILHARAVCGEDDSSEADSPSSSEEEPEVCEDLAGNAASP
Retinoic acid receptor RXR-alpha (Homo sapiens), sequence (P19793 whole entry, looked up, the tested form may be a part): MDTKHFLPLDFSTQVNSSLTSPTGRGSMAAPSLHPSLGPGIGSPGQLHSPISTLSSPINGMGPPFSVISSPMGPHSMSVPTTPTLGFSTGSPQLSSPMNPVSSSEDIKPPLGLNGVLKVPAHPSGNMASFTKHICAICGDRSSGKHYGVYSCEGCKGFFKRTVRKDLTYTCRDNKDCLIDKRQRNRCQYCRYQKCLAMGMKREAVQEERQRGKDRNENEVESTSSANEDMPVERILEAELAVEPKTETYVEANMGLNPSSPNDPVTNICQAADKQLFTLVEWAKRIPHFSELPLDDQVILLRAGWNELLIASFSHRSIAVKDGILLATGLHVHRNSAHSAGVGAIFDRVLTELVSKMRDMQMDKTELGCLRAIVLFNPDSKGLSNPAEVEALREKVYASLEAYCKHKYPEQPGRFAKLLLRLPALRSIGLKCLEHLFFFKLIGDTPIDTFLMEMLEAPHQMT
human Retinoid X Receptor beta (RXRb), RXRB (gene 6257), sequence (P28702 whole entry, looked up): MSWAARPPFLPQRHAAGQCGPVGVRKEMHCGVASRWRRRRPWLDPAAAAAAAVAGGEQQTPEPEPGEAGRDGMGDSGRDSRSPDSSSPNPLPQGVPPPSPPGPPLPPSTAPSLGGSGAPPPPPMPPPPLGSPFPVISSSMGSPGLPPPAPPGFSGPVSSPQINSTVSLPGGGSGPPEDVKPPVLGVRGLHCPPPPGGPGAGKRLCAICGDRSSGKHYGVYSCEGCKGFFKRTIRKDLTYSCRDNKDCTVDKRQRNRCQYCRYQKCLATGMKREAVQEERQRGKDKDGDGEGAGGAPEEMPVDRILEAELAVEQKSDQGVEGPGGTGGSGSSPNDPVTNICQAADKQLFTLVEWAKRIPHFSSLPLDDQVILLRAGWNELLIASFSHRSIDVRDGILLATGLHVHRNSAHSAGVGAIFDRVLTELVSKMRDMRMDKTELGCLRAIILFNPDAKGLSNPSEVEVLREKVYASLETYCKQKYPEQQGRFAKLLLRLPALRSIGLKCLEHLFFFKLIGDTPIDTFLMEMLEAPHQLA
human Vitamin D Receptor (VDR), VDR (gene 7421), sequence (P11473 whole entry, looked up, the tested form may be a part): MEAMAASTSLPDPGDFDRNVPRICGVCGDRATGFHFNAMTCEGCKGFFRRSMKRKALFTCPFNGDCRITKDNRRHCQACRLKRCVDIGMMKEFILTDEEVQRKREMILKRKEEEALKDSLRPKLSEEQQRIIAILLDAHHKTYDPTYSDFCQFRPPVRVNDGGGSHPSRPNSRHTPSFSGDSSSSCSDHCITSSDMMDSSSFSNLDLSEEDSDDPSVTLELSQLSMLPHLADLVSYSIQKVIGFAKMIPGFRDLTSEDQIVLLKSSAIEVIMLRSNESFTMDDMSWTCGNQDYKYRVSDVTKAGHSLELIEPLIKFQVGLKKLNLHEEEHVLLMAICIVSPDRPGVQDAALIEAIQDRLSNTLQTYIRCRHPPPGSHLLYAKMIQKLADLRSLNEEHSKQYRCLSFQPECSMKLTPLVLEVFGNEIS
human RAR-related Orphan Receptor gamma (RORg), RORC (gene 6097), sequence (P51449 whole entry, looked up, the tested form may be a part): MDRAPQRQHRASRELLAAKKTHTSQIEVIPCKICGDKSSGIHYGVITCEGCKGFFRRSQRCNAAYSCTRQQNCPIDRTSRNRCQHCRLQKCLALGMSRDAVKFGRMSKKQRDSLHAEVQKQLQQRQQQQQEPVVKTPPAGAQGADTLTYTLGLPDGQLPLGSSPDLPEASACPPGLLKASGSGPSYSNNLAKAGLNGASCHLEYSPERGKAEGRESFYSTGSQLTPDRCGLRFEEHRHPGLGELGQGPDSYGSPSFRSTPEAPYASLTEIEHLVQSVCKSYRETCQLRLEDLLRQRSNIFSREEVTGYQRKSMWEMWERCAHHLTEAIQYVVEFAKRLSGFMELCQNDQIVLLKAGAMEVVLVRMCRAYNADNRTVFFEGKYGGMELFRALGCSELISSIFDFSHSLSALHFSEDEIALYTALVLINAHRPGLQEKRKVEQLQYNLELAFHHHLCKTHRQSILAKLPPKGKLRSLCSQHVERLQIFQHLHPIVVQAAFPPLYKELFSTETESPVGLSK
E-selectin (Homo sapiens), sequence (P16581 whole entry, looked up): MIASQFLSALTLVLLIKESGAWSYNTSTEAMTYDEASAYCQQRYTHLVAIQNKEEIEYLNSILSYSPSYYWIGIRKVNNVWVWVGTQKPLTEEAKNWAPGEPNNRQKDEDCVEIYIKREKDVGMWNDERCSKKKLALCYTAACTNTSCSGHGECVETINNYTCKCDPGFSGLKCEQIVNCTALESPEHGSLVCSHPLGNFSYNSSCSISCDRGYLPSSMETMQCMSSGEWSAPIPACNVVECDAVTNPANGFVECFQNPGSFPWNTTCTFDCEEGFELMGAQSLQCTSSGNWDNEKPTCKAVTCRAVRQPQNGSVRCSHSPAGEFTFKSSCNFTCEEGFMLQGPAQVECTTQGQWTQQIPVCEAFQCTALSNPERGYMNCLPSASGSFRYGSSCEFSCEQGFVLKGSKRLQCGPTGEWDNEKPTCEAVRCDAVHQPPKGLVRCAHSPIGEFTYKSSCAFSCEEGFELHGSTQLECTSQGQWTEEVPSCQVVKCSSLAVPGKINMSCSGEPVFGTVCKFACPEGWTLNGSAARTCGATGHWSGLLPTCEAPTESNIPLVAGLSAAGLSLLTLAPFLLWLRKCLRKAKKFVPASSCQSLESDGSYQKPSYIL

For orientation: AC50 means the midpoint of the concentration-response curve, whichever way the signal moves. With `C/C=C(\C)C(=O)OC/C=C(\C)CCC=C(C)C`, the AC50 in assay [1] is 30.7 µM (active); in assay [2], 4.63 µM (active). Besides, the call in assay [3] was inactive.
On to `CCCCCC1CCC(=O)O1` (configuration not stated), for which the compound was called inactive in [1] and in [2].
Consider `CC1=CCC(=C(C)C)CC1`, for which the result in [1] and in assay [2] was inactive.
Turning to `CCCCCC#CC(=O)OC`, the compound was called inactive in assay [1].
`O=c1cc(-c2ccc(O)cc2)oc2cc(O)cc(O)c12`: the call in assay [1], in [2] and in assay [3] was inactive.
As to `O=C(O)c1ccco1`, the outcome in assay [1] was inactive.
Turning to `NC(=O)NC(N)=O`, the outcome in assay [1] and in [2] was inactive.
In the case of `CCCCCC(=O)O[C@]1(C(C)=O)CC[C@H]2[C@@H]3CCC4=CC(=O)CC[C@]4(C)[C@H]3CC[C@@]21C`, in assay [1], the outcome was inactive.
Take `CCCCCc1cccc(=O)o1`: the compound was classed as inactive in assay [1] and in assay [2].
Regarding `C=C(C)CCCC(C)CCO` (configuration not stated), the result in [1], in assay [2] and in assay [3] was inactive.
With `CCO[Si](CC)(OCC)OCC`, the result in [4] and in [5] was inactive.
Turning to `CC1(C)[C@H](C=C(Cl)Cl)[C@H]1C(=O)OCc1cccc(Oc2ccccc2)c1`, the compound was classed as inactive in assay [1], in [2], in assay [3], in assay [6], in assay [7] and in [8]. The outcome in [9], in assay [10], in assay [11], in assay [12], in assay [5] and in [13] was inactive. The result in [14], in assay [15], in assay [16], in assay [17], in [18] and in assay [19] was inactive.
As to `CC(=O)OC/C=C(C)/C=C/C=C(C)/C=C/C1=C(C)CCCC1(C)C`, the compound was called inactive in assay [1] and in [5].
